Hits are enriched below; roughly 4.8% of the tested compounds scored in any of these assays.
hcDAF-12 act: H. contortus DAF-12 nuclear receptor activators, primary screen, cell-based, luminescence, HEK293, lit1-tk-luc reporter | HEK293 hcDAF-12 lit1-tk-luc reporter; 0% DMSO, 100% Δ7-dafachronic acid | activation, % at 6.8 µM | AID 652067, 2013 | 370,000 tested, 1.4% active;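 active = activation above the mean of all tested compounds plus 3 SD, cut at about 5.5% in these data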;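 note: 100% = response to 3 µM Δ7-dafachronic acid high control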
DAX1 inh-1: DAX1 (NR0B1) inhibitors on StAR promoter, primary screen, cell-based, luminescence, SF-1 (NR5A1), full-length DAX-1; HEK293T StAR-luciferase reporter, SF-1/DAX-1 repression relief; inhibition, % at 6.8 µM; 370,000 tested, 1.1% active; AID 652010, 2013;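 active = inhibition above the mean over all tested compounds plus 3 SD, cut at about 3.6% in these data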;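 note: 0% = DAX-1 cells with DMSO and 100% = cells lacking DAX-1 with DMSO; higher inhibition means more luminescence from relief of DAX-1 repression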
SMARCA2 activ: SMARCA2 (BRM) function activators, primary screen, cell-based, luminescence, high throughput | activation, % at 9.1 µM | 370,000 tested, 1% active | AID 652017, 2013 | MG213 cells, MMTV-luciferase reporter, dexamethasone, overnight; in the data active = activation above about 7.8%;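 note: 0% = vehicle wells and 100% = reference activator wells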
DAX1 inh-2: DAX1 (NR0B1) inhibitors, primary screen, cell-based, HEK293, Gal4-DAX1, luciferase luminescence; Nuclear receptor subfamily 0 group B member 1 (Homo sapiens), P51843; HEK293 Gal4-DAX1 luciferase reporter; inhibition, % at 6.75 µM; 340,000 tested, 0.99% active; AID 504766, 2011;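 active = inhibition above the mean over all tested compounds plus 3 SD, cut at about 4.2% in these data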;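 note: 0% = DAX1-transfected cells with DMSO and 100% = empty-vector control cells with DMSO; inhibition shows as a rise in luminescence from relieved DAX1 repression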
ssDAF-12 act: S. stercoralis DAF-12 nuclear receptor activators, primary screen, cell-based, luminescence, HEK293, GRIP1 co-expression, lit1-tk-luc. 370,000 tested, 1% active. Nuclear hormone receptor DAF-12 (Strongyloides stercoralis). activation, % at 6.8 µM. HEK293 ssDAF-12/GRIP1 lit1-tk-luc reporter; % of 3 µM dafachronic acid response;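 active = activation above the mean over all tested compounds plus 3 SD, cut at about 0.9% in these data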;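 note: 0% = DMSO-only wells and 100% = 3 µM delta7-dafachronic acid wells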
hgDAF12 agonist: H. glycines DAF-12 receptor agonists, primary screen, cell-based, luminescence, HEK293, GAL4 fusion, UAS-luciferase | Nuclear hormone receptor DAF-12 (Heterodera glycines), GAL4 fusion | HEK293 GAL4-hgDAF12 UAS-luciferase reporter, agonist luminescence; normalized to butyrate control | activation, % at 6.8 µM | 370,000 tested, 1.8% active;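 active = activation above a cutoff set at the mean of all screened compounds plus 3 SD, cut at about 10% in these data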;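 note: 0% = DMSO wells and 100% = sodium butyrate wells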
SMARCA2 act conf: SMARCA2 (BRM) function activators, confirmation, cell-based, luminescence, triplicate | activation, % at 9.1 µM | 3,500 tested, 30% active | shares compounds with SMARCA2 activ | MG213 cells, MMTV-luciferase with dexamethasone, overnight; MG213 cells expressing E1A, Rb sequestered; DMSO wells 0%, reference activator 100% | AID 652260, 2013;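 active = activation above its plate's cutoff, the mean activation of tested wells plus 3 SD, cut at about 7.9% in these data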
GAL4-VP16 Luc: GAL4-VP16 luciferase reporter activation, counter-screen for SMARCA2 (BRM) activator project, cell-based, pG5luc, luminescence, high throughput; activation, % at 9.1 µM; shares compounds with SMARCA2 activ; HEK293 GAL4-VP16 pG5luc reporter; scaled: DMSO wells 0%, SAHA wells 100%; 3,500 tested, 41% active;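 active = activation above the solvent-only control well mean plus 3 SD, averaged across control plates, cut at about 5.2% in these data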
LXRb hcDAF ctr: LXR agonists, Gal4 luciferase reporter, confirmation, counter-screen for hcDAF-12 agonist project, cell-based, luminescence, HEK293, H. contortus campaign; HEK293 Gal4-LXR tk-luc reporter, 24 h; normalized: DMSO 0%, positive control 100%; activation, % at 6.8 µM; 3,400 tested, under 10 active; shares compounds with hcDAF-12 act;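 active = mean percent activation of the reporter above a cutoff set as the average over tested compounds plus their standard deviation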
Target sequence (P55055 whole entry, looked up, the tested form may be a part): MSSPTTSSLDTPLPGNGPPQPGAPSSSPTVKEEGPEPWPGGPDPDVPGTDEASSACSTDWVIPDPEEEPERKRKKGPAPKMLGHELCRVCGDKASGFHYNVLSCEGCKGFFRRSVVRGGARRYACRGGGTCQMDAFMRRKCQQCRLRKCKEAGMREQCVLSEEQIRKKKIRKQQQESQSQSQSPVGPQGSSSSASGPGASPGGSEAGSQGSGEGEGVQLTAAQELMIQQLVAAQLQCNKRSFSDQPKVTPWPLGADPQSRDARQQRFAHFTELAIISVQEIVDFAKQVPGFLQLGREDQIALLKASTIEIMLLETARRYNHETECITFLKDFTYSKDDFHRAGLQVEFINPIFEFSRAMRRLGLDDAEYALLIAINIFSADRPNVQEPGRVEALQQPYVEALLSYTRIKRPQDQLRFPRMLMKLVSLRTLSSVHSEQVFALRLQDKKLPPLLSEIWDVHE
hcDAF12 ag: H. contortus DAF-12 receptor agonists, confirmation, cell-based, luminescence, HEK293, lit1-tk-luc, triplicate; shares compounds with hcDAF-12 act; 3,400 tested, 61% active; AID 743032, 2013; activation, % at 6.8 µM; HEK293 hcDAF-12 lit1-tk-luc reporter; % of Δ7-dafachronic acid response;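 active = mean activation across triplicate tests above the threshold derived from the earlier primary screen, cut at about 5.5% in these data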;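 note: 0% = DMSO only wells and 100% = 3 µM Δ7-dafachronic acid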
hgDAF12 ag: H. glycines DAF-12 receptor agonists, confirmation, cell-based, luminescence, HEK293, GAL4-LBD fusion; HEK293 GAL4-hgDAF12 luciferase reporter, agonist mode; percent of butyrate response; 3,300 tested, 80% active; activation, % at 6.8 µM; shares compounds with hgDAF12 agonist; AID 743050, 2013;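 active = mean activation over triplicate wells above the hit cutoff derived from the earlier primary screen, cut at about 11% in these data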;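 note: 0% = DMSO low control and 100% = 2 mM sodium butyrate high control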
LXR ag 2: LXR agonists, Gal4 luciferase reporter, confirmation, counter-screen for hgDAF-12 agonist project, cell-based, luminescence, HEK293, H. glycines campaign; shares compounds with hgDAF12 agonist; 24 h; activation, % at 6.8 µM; 3,300 tested, under 10 active; AID 743051, 2013;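 active = mean activation of the triplicate above a set limit carried over from the primary screen, none filed active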
* hit, by the source's call; x = no result shown.

SMILES | hcDAF-12 act | DAX1 inh-1 | SMARCA2 activ | DAX1 inh-2 | ssDAF-12 act | hgDAF12 agonist | SMARCA2 act conf | GAL4-VP16 Luc | hgDAF12 ag | LXR ag 2 | others
O=C(Nc1cccn2ncnc12)c1ccc(Cl)cc1 | 0 | 1 | 0 | 0 | -2 | 2 | x | x | x | x
O=C(CNC(=O)c1ccccc1F)c1ccccc1 | 7.0* | 2 | 10* | 2 | 1.1* | 17* | 5 | 9.6* | 14* | 1 | LXRb hcDAF ctr=1;hcDAF12 ag=5
c1coc(CNc2nc3ccccc3s2)c1 | 8.8* | 2 | 9.7* | 6.5* | 1.9* | 16* | 15* | 12* | 17* | 1
Cc1ccccc1OCc1nc2ccccc2[nH]1 | 2 | 4 | 8.9* | 2 | 0 | 19* | 2 | 14* | 17* | 1
Cc1cc(C)c2c(N=CN(C)C)c(C(=O)N3CCN(c4ncccn4)CC3)sc2n1 | -2 | -1 | -2 | 0 | -1 | -1 | x | x | x | x
CC(C)c1[nH]nc2c1C(c1ccc(F)cc1)N(Cc1ccccc1)C2=O (configuration not stated) | -1 | 0 | -5 | x | -1 | 0 | x | x | x | x
O=C1CCNc2c(Cl)cccc21 | 2 | 0 | -5 | 0 | 0 | 1 | x | x | x | x
O=C(O)CSc1nnc(-c2ccc3c(c2)OCO3)o1 | 1 | 0 | -11 | 0 | 0 | 3 | x | x | x | x
c1ccc(-n2cnc3cc(NCc4ccco4)ccc32)cc1 | 2 | 4.5* | 9.6* | 0 | -1 | 17* | 5 | 8.2* | 9 | 0
Cc1ccc(C(=O)Nc2nnc(SCC(=O)N3CCCc4ccccc43)s2)cc1 | 4 | 4.2* | 9.3* | -2 | 1 | 14* | 4 | 8.4* | 9 | 1

High-throughput results from PubChem BioAssay.
